Screening results deposited in PubChem BioAssay by University of Kansas High Throughput Screening Laboratory.
Shown are actives, neighbours in structure and some others; about 3.5% of the full set was active somewhere.
Pf apPOL block: Pf-apPOL inhibitors, biochemical, fluorescence; Plasmodium falciparum apicoplast DNA polymerase (apPOL); 210,000 compounds, 0.25% hits; inhibition, % at 10 µM; Recombinant Pf-apPOL, molecular beacon fluorescence, 1.5 h
mHTT-CaM PPI inh: mutant huntingtin-calmodulin interaction inhibitors – biochemical, AlphaScreen, primary screen | inhibition, % at 15 µM | 190,000 compounds, 3.6% hits | AlphaScreen His-mHTT/GST-CaM binding, luminescence;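 further: 0% = both proteins with DMSO and 100% = one protein alone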
An asterisk follows results filed as active; . = no result given. No stated cut-off is given here; in the data, active means inhibition above about 50%; inactive means the rest.

SMILES	Pf apPOL block	mHTT-CaM PPI inh
CN(CC1(C)CCOCC1)S(=O)(=O)c1ccc(C(F)(F)F)cc1	-3	-3
COc1cc(/C=C/c2ccc3cccc(O)c3n2)cc(OC)c1O	-2	74*
COc1cccc(Nc2nc(Cl)ccc2[N+](=O)[O-])c1	-7	71*
Cc1cc(=O)oc(C)c1C(=O)NCCCN(CC(C)C)CC(C)C	-16	-15
Cc1ccsc1C(=O)N1CCC(c2nc(-c3cccnc3)n[nH]2)CC1	-4	1
COc1cc2c(c([N+](=O)[O-])c1)NC(c1ccc(Br)cc1)C1CC=CC21 (configuration not stated)	-1	24
O=C(O)c1cccc2c1NC(c1ccccc1Br)C1CC=CC21 (configuration not stated)	5	48
O=C1c2ccccc2C(=O)N1CNc1cccc(Cl)c1Cl	-1	-9
O=C(CN1CCC2(CC1)N=C(c1cccc(Cl)c1)C(=O)N2)Nc1ccc(Cl)cc1	3	88*
CC(NC(=O)C1CCN(c2ncnc3c2oc2ccccc23)CC1)c1ccccc1 (configuration not stated)	1	0
Cc1ccn2cc(C(=O)NCc3ccc(F)cc3F)nc2c1	2	-12
CSc1sc(Br)c2c1C(=NO)CC(C)(C)C2	-5	.
N#Cc1nc(COc2ccccc2F)oc1NCc1ccco1	-5	17
O=C(NCC1CCCO1)C(=O)NCC1(O)CCOCC1 (configuration not stated)	-2	-15
CC(C)C[C@@H](COCc1cccc(Cl)c1)N1CCN(C(=O)c2ccc(C(F)(F)F)cc2)CCC1=O	-4	99*
COc1ccc(CC(=O)N2CCc3c(c(COCc4ccc(C)cc4)nn3C)C2)cc1	-6	14
Cc1ccnc(NC(c2cccc(O)c2)c2ccc3ccc(C)nc3c2O)c1 (configuration not stated)	-5	93*
COc1ccc(-c2cc(C(F)(F)F)n3nc(C(=O)O)c(Br)c3n2)cc1	-1	65*
Cc1nc2cc(N)ccc2s1	8	0
O=C(O)c1cc(N2C(=O)/C(=C/c3ccc(Cl)cc3)C=C2c2ccccc2)ccc1O	-3	74*
COc1ccccc1NC(=O)c1c(NCc2cccc(F)c2)sc2c1CCC2	-17	63*
N#Cc1ccc(Oc2ccc(C(=O)Nc3ccccc3)cc2)cc1	68*	-8
CC1(C)C2CCC1(C)C(OC(=O)c1c3c(n4ccccc14)C(=O)c1ccccc1C3=O)C2 (configuration not stated)	-12	8
COc1cc(C2Nc3ccccc3NC3=C2C(=O)CC(c2ccccc2)C3)cc(Cl)c1O (configuration not stated)	-5	28
CCC(=O)N1CCc2ccccc2C1C(=O)NCc1ccc(SC)cc1 (configuration not stated)	0	7
SMILES	Pf apPOL block	mHTT-CaM PPI inh
COc1cc(OC)c2c(-c3ccccc3)cc(=O)oc2c1C(CC(=O)N1CCOCC1)c1ccc2c(c1)OCO2 (configuration not stated)	-4	34
O=C1CSC(c2cn(-c3ccccc3)nc2-c2ccc(Cl)cc2)N1Cc1cccnc1 (configuration not stated)	-4	58*
COc1ccc(C2=NN(C(=O)CN3CCOCC3)C(c3cccc(OC)c3OC)C2)cc1 (configuration not stated)	-3	6
COc1ccccc1N1CCN(C(=O)C2CC(=O)N(CCc3ccccc3)C2)CC1 (configuration not stated)	-5	10
CC12CN3CC(C)(CN(C1)C31C(=O)Nc3ccc(Br)cc31)C2=O (configuration not stated)	-5	3
O=C1NC(=O)C(=Cc2cccn2-c2ccccc2)C(=O)N1	0	7
O=C(Cn1nc2c(cc1=O)CCCC2)Nc1ccc(F)cc1	1	2
COc1ccc(CN2CCc3c([nH]c4ccccc34)C2)cc1C	-3	36
O=C(CSc1ccc(F)cc1)Nc1ccc2c(c1)CC(=O)N2	-5	-3
COc1ccc(OC)c(NC(=O)c2c(NC(=O)CCC(=O)O)sc3c2CCCCC3)c1	-8	54*
O=C(CCC1CCCN(C(=O)Nc2ccc(Cl)cc2)C1)NCc1ccc(Cl)cc1 (configuration not stated)	-3	39
O=C(O)CC(CC(=O)Nc1ccc(C(=O)O)cc1)c1ccccc1 (configuration not stated)	94*	-5
Cc1ccc(N2C(=O)Cn3c2nc2c3c(=O)n(C)c(=O)n2C)cc1C	-8	0
Cn1c(C2CCN(S(=O)(=O)c3cc(F)cc(F)c3)CC2)cc(=O)n2nccc12	-1	14
